# Assay results reported in the supplement of paper PMC10338343.
# ± gives the standard deviation.
# Key:
# [1] = tested on: MILI (PIWIL2) piRISC loaded with L1MC piRNA (26 nt); test: pre-steady-state target cleavage rate (min^-1); guide: L1MC piRNA 5'p-UAACUAAAUACUAUGCAAGCUGUAGG; higher = faster piRNA-guided slicing of the target; details: auxiliary factor: 500 nM mouse GTSF1;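 also: 1 nM active piRISC with 0.1 nM target library at 33 °C single turnover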
# Procedure, shortened: (§1)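 For Cleave-'n-Seq, a transcribed, DNA-blocked target RNA library […] met 1 nM active affinity-purified piRISC with one synthetic guide at 33 °C for 0–8 or 0–960 min in HEPES–potassium acetate buffer, with or without 500 nM GTSF1 partner protein. Uncleaved targets were sequenced and normalised to depth and weakly complementary targets, with three trials pooled and k3 capped at 0.0001 min^-1. A burst-and-steady-state fit supplied the pre-steady-state cleavage rate.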
# [2] = tested on: EfPiwi piRISC loaded with L1MC piRNA (26 nt); test: pre-steady-state target cleavage rate (min^-1); auxiliary factor: 500 nM Ephydatia muelleri Gtsf1; guide: L1MC piRNA 5'p-UAACUAAAUACUAUGCAAGCUGUAGG; MIWI and MILI are mouse PIWI proteins and EfPiwi is from a freshwater sponge; tags in brackets are library labels; higher = faster piRNA-guided slicing of the target
# Procedure, shortened: as §1
Sequence,pre-steady-state target cleavage rate [1],pre-steady-state target cleavage rate [2]
UCCUGGAACAGCUUGGAUAGUAUUUAGAAA,0.0385 ± 0.012,0.00373 ± 0.0019
UCCUGGAACAGCUUGCAUUGUAUUUAGAAA,0.115 ± 0.028,0.00376 ± 0.0021
UCCUCCUAGAGCUUCCAUAGUAUUUAGUUA,0.0812 ± 0.025,0.00302 ± 0.0014
UCCUCGAUCAGCUUGCAUAGUAUUUACAAA,0.135 ± 0.026,0.00554 ± 0.003
UCCUGGAACAGCUUGCAUAGAAUUUUGUUA,0.0296 ± 0.01,0.00229 ± 0.0021
UCCUGCUACAGCUUGCAUAGUAAUUAGUAA,0.133 ± 0.025,0.00441 ± 0.0018
UCCUGGAUCAGCUUGCAUUGUAUUUAGAUA,0.103 ± 0.019,0.00276 ± 0.0021
UCCUGGAACAGCUUGCAUAGUAUUAUGAAA,0.0563 ± 0.02,0.00336 ± 0.0021
UCCUCCUACAGCUUGCAUAGUAUUAUCUAA,0.187 ± 0.045,0.00413 ± 0.0033
UCCUGGAACAGCUUGCAUAGUAUAUAGAAA,0.0917 ± 0.026,0.00685 ± 0.0044
UCCUGGAACAGCUUGCAUUGUAUUUAGAUA,0.149 ± 0.019,0.00313 ± 0.0017
UCCUGGUACAGCUUGGAUAGUAUUUAGUAA,0.202 ± 0.041,0.00283 ± 0.0021
UCCUCCUAGAGCUUGCAUACUAUUUAGUUA,0.101 ± 0.018,0.00855 ± 0.0026
UCCUCCUACAGCUUGCAAAGUAUUUAGAAA,0.0823 ± 0.015,0.00344 ± 0.0017
UCCUGGAUGAGCUUGCAUAGUAUUAAGAAA,0.0183 ± 0.0092,0.004 ± 0.0026
UCCUGGAUGUGCUUGCAUAGUAUUGAGUUA,0.0612 ± 0.019,0.00273 ± 0.0022
UCCUGGUACAGCUUGCAAAGUAUUUUCAAA,0.0283 ± 0.012,0.00424 ± 0.0036
UCCUGGAACAGCUUGCAUACUAUUUAGAUA,0.013 ± 0.0053,0.00312 ± 0.0022
UCCUGGAUGUGCUUGCAUAGUAAUUAGAUA,0.00915 ± 0.0044,0.00395 ± 0.0024
UCCUGGUACAGCUUGCAUAGUAAUUAGUAA,0.212 ± 0.037,0.00568 ± 0.0029
UCCUGCUACACCUUGCAUAGUAUUUAGAUA,0.112 ± 0.032,0.00254 ± 0.0016
UCCUGGUACAGCUUGCAAAGUAUUUAGUAA,0.0794 ± 0.014,0.00304 ± 0.0024
UCCUCCUAGAGCUUGCAUAGUAUUUACAAA,0.0915 ± 0.027,0.00252 ± 0.0019

Sequence,pre-steady-state target cleavage rate [1],pre-steady-state target cleavage rate [2]
UCCUCCUACUGCUUGCAUAGUAUUUAGUAA,0.126 ± 0.017,0.00527 ± 0.0023
UCCUGCUACAGCUAGCAUAGAAUUUAGUUA,0.0821 ± 0.018,0.00327 ± 0.0022
UCCUGGAUCAGCUUGCAAAGUAUUUACAAA,0.0432 ± 0.012,0.00563 ± 0.0037
UCCUCCUACACCUUGCAUACUAUUUAGUUA,0.0962 ± 0.025,0.00578 ± 0.0029
UCCUCCUACAGCUUGCAUAGUAUUUAGUCUA,0.154 ± 0.041,0.00459 ± 0.0018
UCCUCCUACAGCUUGCAUAGUAUUUGUUA,0.203 ± 0.04,0.00561 ± 0.0026
UCCUGCUUGAGCUUGCAUAGUAUUUACAAA,0.0564 ± 0.017,0.00279 ± 0.0023
UCCUCCUACAGCUUGCAUAGUUUUUUCAAA,0.0513 ± 0.014,0.00481 ± 0.0034
UCCUCCUACAGCUACGAUAGUAUUUAGUUA,0.232 ± 0.015,0.00503 ± 0.0031
UCCUGGAUGUGCUUGCAUAGUAUUUACAAA,0.00913 ± 0.0046,0.00369 ± 0.0033
UCCUCCUACAGCUUGCAUAGUAUUAACUUA,0.0722 ± 0.018,0.00459 ± 0.0029
UCCUGCUACAGCUUGCAUACUAAUUAGUUA,0.0334 ± 0.0091,0.00252 ± 0.0014
UCCUGGAUCAGCUUGCACUAGUAUUUAGUUA,0.00868 ± 0.0048,0.00365 ± 0.0027
UCCUGCUACAGCUAGCAUAGUAUUUAGAAA,0.227 ± 0.051,0.00418 ± 0.0021
UCCUGGAACACGAUGCAUAGUAUUUACAAA,0.0623 ± 0.018,0.00408 ± 0.0037
UCCUCCUACAGCUUGCAUAGUAUUUUGAUA,0.112 ± 0.024,0.0044 ± 0.0029
UCCUGGAUGUCGAACCAUAGUAUUUACAAA [g5:g15:cont:t1A],< 0.0001,< 0.0001
UCCUCCUUGUGCUUGCAUAGUAUUUACAAA,0.0181 ± 0.0068,0.00376 ± 0.0032
UCCUGGAUGAGCUUGCAUAGAAUUUAGUAA,0.0264 ± 0.011,0.00272 ± 0.0027
UCCUGCUACAGCUUGCAUAGUAUGUUAGUUA,0.164 ± 0.036,0.00247 ± 0.002
UCCUGCUACAGCUUGGAUAGUAUUUAGAAA,0.0121 ± 0.0049,0.00242 ± 0.0021
UCCUGGAUGUGGAUGCAUAGUAUUUAGAAA,0.013 ± 0.0055,0.00388 ± 0.0027
